In PubChem BioAssay (NCI) one finds growth data, which are given here for 34 compounds.

Compounds without any hit were thinned out: in the full panel of roughly 83,000, 20% have a hit.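 Each cell line was grown in a 96-well plate and treated with one concentration of compound for 48 hours. Values below 10 were considered active.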 Unmarked numbers belong to inactive results. Active and inactive are the calls of the source.

For the assay, the system named is M14 melanoma. Nature of the assay: NCI-60 one-dose screen, 48 h (100 = growth as untreated, 0 = no growth, -100 = all killed). As to conditions: 10 µM unless noted.
`Cc1cccc(NC(=O)Nc2ccc(-c3ccc4c(c3)NC(=O)/C4=C\c3ccc[nH]3)cc2)c1`: the growth was 84.9%.
In the case of `Cc1cc2nc3c4cc(C=O)ccc4n(CCN(C)C)c3nc2cc1C` it was 15.8%.
To `c1ccc2c(-c3nccs3)c[nH]c2c1` belongs 99.1%.
In the case of `COc1cc(NC(C)CCCNC(=O)CCC(=O)NCCCNCCCCCCCCCCNCCCNC(=O)CCC(=O)NCCCC(C)Nc2cc(OC)cc3cccnc23)c2ncccc2c1` (centres undefined) it was 87% [8 µM].
On to `O=C1c2ccc3c4c(ccc(c24)C(=O)N1CCCNCc1ccccc1)C(=O)N(CCCNCc1ccccc1)C3=O`, for which the growth is -76% (active).
Take `COc1ccc(CNCCN2C(=O)c3ccc4c5c(ccc(c35)C2=O)C(=O)N(CCNCc2ccc(OC)c(OC)c2OC)C4=O)c(OC)c1OC`: the growth is -58.3% (active).
In the case of `CCN(CC)c1ccc(C(=O)c2ccccc2)cc1` it was 102%.
In the case of `COc1cc2c(c(O)c1Cl)C(=O)c1c(O)cc(C[C@H](C)O)cc1[C@H]2[C@H]1c2cc(C[C@H](C)O)cc(O)c2C(=O)c2c1cc(OC)c(Cl)c2O` it was 19%; in that of `Nc1c(C(=O)Nc2cccc3cnccc23)sc2nc3c(cc12)C(=O)CCC3`, 74.6%.
In the case of `O=C(CCN1CCCC1)Nc1ccc2c(Nc3ccc(F)cc3)c3ccccc3nc2c1` it was -80.7% (active).
Turning to `COc1cc2c(cc1OC)C(=O)/C(=C/c1cc(C)c(O)c(C)c1)S2`, the growth was 19.1%.
To `CCCCCN1C=C/C(=C\C(=O)N(C)c2ccc(Oc3ccccc3)cc2)c2ccccc21` belongs 94.1%; to `C/C(=N\Nc1cc(C)nc2ccc(Br)cc12)c1ccc([N+](=O)[O-])cc1`, 84.6%; to `N/C(=N\C(N)=N\c1nc2ccccc2s1)c1ccnc(Br)c1`, 21.5%.
To `COc1cc(/C=N/NC(=O)c2cnn3c2NC(c2ccccc2)C3)ccc1Oc1ccccc1` (centres undefined) belongs 18.2%; to `COc1cc(-c2n/c(=C\c3c(O)[nH]c4ccc(Cl)cc34)cc3c2=Nc2ccccc2-3)ccc1F`, 14%; to `c1ccc2c(-c3c[nH]c4ccccc34)c3c(cc2c1)[nH]c1ccccc13`, 39.2%.
In the case of `C=C(C)[C@@H]1CC[C@]2(CN)CC[C@]3(C)[C@H](CC[C@@H]4[C@@]5(C)CCCNC(C)(C)[C@@H]5CC[C@]43C)[C@@H]12` it was -77.7% (active).
Consider `CCOC(=O)/C(C#N)=C1/NNC(=Nc2cccnc2)S1`, for which the growth was 95.9%.
In the case of `O=C1c2ccc3c4c(ccc(c24)C(=O)N1CCCNCc1ccccc1Cl)C(=O)N(CCCNCc1ccccc1Cl)C3=O` it was -56.5% (active).
To `CCN(CC)c1ccc(/C=N/NC(=O)CSc2nc3ccccc3c(=O)n2Cc2ccc(S(N)(=O)=O)cc2)c(O)c1` belongs 4.26% (active); to `COc1cc(/C=C/c2cc(O)c(C(C)=O)c(O)c2)cc2c1O[C@]1(C)CC[C@@H](O)C(C)(C)[C@H]1C2`, 51.5%.
In the case of `O=C(CCN1CCCC1)Nc1ccc2c(NCCCc3ccccc3)c3ccccc3nc2c1` it was -61.5% (active); in that of `CCSCC1CC(O)(c2ccccc2)CC(c2ccc(F)cc2)O1` (centres undefined), 5.84% (active); in that of `N/C(=N\C(N)=N\c1nc2ccccc2s1)c1cnccn1`, 23.2%.
As for `C#CCNC(=O)[C@]1(C)CC[C@]2(C)CC[C@@H]3C(=CC[C@H]4[C@@]3(C)CC[C@H]3C(C)(C)C(=O)CC[C@]43C)[C@@H]2C1`, the growth was 95.8%.
In the case of `CCc1ccc(CNc2ccc(N3CCOCC3)c(C(=O)O)c2)cc1` it was 99.7%; in that of `COc1ccc(/C=N/NC(=O)c2cnn3c2NC(c2ccccc2)C3)cc1OC` (centres undefined), 45.5%.
To `N#CC1=C(/N=C/c2ccccc2)Oc2c(ccc3ccccc23)C1c1ccc([N+](=O)[O-])cc1` (centres undefined) belongs 102%; to `O=C(Cc1ccccc1)NNc1nc(Cl)nc(N2CCN(C(c3ccccc3)c3ccccc3)CC2)n1`, 81.6%.
In the case of `COC(=O)C1=C(C(=O)ON)[C@@H]2C=C[C@@]1([C@@H](Cc1ccccc1)Nc1ccccc1)O2` it was 95.3%; in that of `CCCOC(=O)N[C@H]1CCc2c(Cl)c(OC)c(OC)c(OC)c2-c2ccc(SC)c(=O)cc21`, -13.6% (active).
For `CCN(CC)CCCC(C)Nc1cc(O)cc2cccnc12` (centres undefined), the growth is 113%.
For `O=C1c2ccc3c4c(ccc(c24)C(=O)N1CCCNCc1ccccc1F)C(=O)N(CCCNCc1ccccc1F)C3=O`, the growth was -60.8% (active).
